Source: PubChem BioAssay AID602310 (National Center for Advancing Translational Sciences (NCATS), 2012)
The campaign covered roughly 410,000 compounds. About 310 (0.076%) were called active. Inconclusive results (about 2%) are left out. For the sample, actives were picked, then their nearest neighbours and some compounds at random. Unmarked numbers belong to inactive results. Calls follow the shape of the dose curve; as a rule, active = well fitted curve in the direction sought with a large enough effect; inconclusive = small, poorly fitted or top-dose-only effect; inactive = flat fitted curve, though single readings scatter.

target: DNA dC->dU-editing enzyme APOBEC-3G (Homo sapiens) (UniProt Q9HC16); experiment: qHTS for Inhibitors of Vif-A3G Interactions: qHTS; conditions: HeLa A3G-eYFP + Vif (tagged APOBEC3G with the HIV-1 protein that degrades it), YFP fluorescence, overnight; series mostly up to 46.1 µM; activity, negative = active: at the top concentration; also: nearly all actives have a fitted effect of over 60% in size;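 as to activity, negative = active: hits raise eYFP signal because A3G escapes Vif-driven loss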
Sequence (Q9HC16 whole entry, looked up): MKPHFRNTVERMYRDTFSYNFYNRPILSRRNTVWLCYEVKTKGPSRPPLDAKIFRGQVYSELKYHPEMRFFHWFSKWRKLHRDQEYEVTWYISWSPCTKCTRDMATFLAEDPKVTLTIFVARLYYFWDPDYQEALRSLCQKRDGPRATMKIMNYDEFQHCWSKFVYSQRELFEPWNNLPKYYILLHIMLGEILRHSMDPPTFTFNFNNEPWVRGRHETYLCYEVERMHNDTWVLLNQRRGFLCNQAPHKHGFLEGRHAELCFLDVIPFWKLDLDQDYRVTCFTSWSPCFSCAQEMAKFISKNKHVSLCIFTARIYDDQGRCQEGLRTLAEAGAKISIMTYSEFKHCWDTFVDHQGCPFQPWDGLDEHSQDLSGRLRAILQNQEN
Description: The recent discovery and characterization of host restriction factors, which provide a potent defense to invading retroviruses, has provided new targets for antiviral drug development. APOBEC3G (A3G) and APOBEC3F (A3F) are potent cytidine deaminases that block HIV-1 replication; HIV-1 expresses the Vif protein, which counteracts A3G and A3F by binding to them and inducing their proteasomal degradation. The Vif-A3G and Vif-A3F interactions provide two potential targets for development of small molecules which can interfere with the ability of Vif to degrade A3G or A3F. […] To identify inhibitors that can interfere with Vif mediated degradation of A3G and A3F, we have developed Hela cell lines that stably express A3G or A3F tagged with eYFP at the C-terminal end (A3G-eYFP or A3F-eYFP, respectively) and Vif. In the absence of an inhibitor, Vif induces degradation of A3G-eYFP and A3F-eYFP, and the cells are not fluorescent. In the presence of an inhibitor, it is expected that Vif will be unable to degrade A3G-eYFP and/or A3F-eYFP, resulting in an increase in yellow fluorescence. In this assays Vif A3G was screened against the Molecular Library Small Molecule Repository (MLSMR). NIH Chemical Genomics Center [NCGC] NIH Molecular Libraries Probe Centers Network [MLPCN] MLPCN Grant: MH093245 Assay Submitter (PI): Vinay Pathak, National Cancer Institute
5 uL of 700 cells/well of A3G-YFP cells are dispensed into black, clear bottom plates. The plates are incubated overnight at 37 deg C. 23 nL of compounds are added by pintool. The plates are incubated overnight at 37 deg C and then read on the TTP Acumen (Ex 488/ Em 500-530).
% is scaled to controls: 0 for no effect and ±100 for the full control effect; potency is read from the fitted curve at half-maximal effect.

Structure (SMILES) | activity, negative = active [%] | Potency
CCN(CC)N=Nc1cccc(NC(C)=O)c1 | 6.85 | 
CSc1n[nH]c(-c2ccco2)n1 | -3.31 | 
CCCN1C(=O)C(O)(CC(=O)c2ccc(CC)cc2)c2cc(Br)ccc21 (stereo unspecified) | 4.05 | 
CCc1cccc(CC)c1NC(=O)Cn1c(=O)c(-c2cc(C)ccc2NC(C)=O)nc2ccccc21 | 2.05 | 
CCOc1cccc(CC(=O)N2CCc3c([nH]c4ccccc34)C2c2ccc(OC)cc2)c1OCC (stereo unspecified) | 5.45 | 
OC(CBr)CN1CCCCC1 (stereo unspecified) | 2.13 | 
Nc1nc(N)c(N=O)c(N)n1 | -0.374 | 
O=C1C[C@H]2C=CCc3cccc(c32)CN1Cc1ccccc1 | 1.8 | 
CCc1ccc(Nc2nn3c(=O)c4cc5c(cc4nc3s2)OCO5)cc1 | 3.36 | 
COc1ccc(C2/C=C\CN(Cc3ccco3)C(C)C(=O)N2Cc2ccc(F)cc2)cc1 (stereo unspecified) | 3.73 | 
CCCCNC(=O)Cn1c(SCc2cccc(Cl)c2)nc2ccncc21 | 0.68 | 
COc1cc(C)ccc1OCCSc1nc2ccc(NC(=O)c3ccc(C)cc3)cc2s1 | -1.22 | 
N#Cc1ccc[n+](CC(=O)c2ccc(F)cc2)c1 | -2.66 | 
ClC/C=C/C[n+]1ccccc1Cl | 3.06 | 
COC(=O)c1ccc(OC)c(Cn2c(=O)n(Cc3ccccc3)c(=O)c3c2c2cc(OC)ccc2n3C)c1 | -5.74 | 
NC(=O)Nc1ccc(/C=C/c2ccnc3ccccc23)cc1 | -8.22 | 
CC1(C)CC(=O)c2cc(C(=O)NCc3ccccc3)c(=O)[nH]c2C1 | -3.12 | 
COc1ccc(CCN2C(=O)N(c3cccc(OC)c3)C(=O)C2CC(=O)Nc2ccccc2)cc1 (stereo unspecified) | 3.95 | 
O=C1O/C(=C\c2ccc(O)cc2)C(O)=C1c1ccc(O)cc1 | 0.495 | 

Structure (SMILES) | activity, negative = active [%] | Potency
CC(C)Sc1oc(-c2cccs2)nc1S(=O)(=O)c1ccc(Cl)cc1 | -1.22 | 
CCN(C(=O)CSc1nnc(C)n2c1cc1occc12)c1ccccc1 | -4.9 | 
CCn1c(CNC(=O)C23CC4CC(CC(C4)C2)C3)nnc1SCC(=O)Nc1ccc(OC)cc1 |  | 10 µM (active)
COc1cc(OC)c(OC)cc1/C=C1\C=Cc2ccccc21 | -27.6 | 
COc1ccc(-c2nc3c(c(SCC(=O)Nc4ccc(C(=O)O)cc4)n2)Cc2ccccc2O3)cc1 | 3.8 | 
Cc1csc(NCC(=O)c2c[nH]c3ccccc23)n1 | -3.43 | 
O=[N+]([O-])c1ccc(/C=C/c2ccc3cccnc3c2)cc1 | -2.68 | 
CCCCN1C(=O)c2[nH]nc(-c3ccccc3O)c2C1c1cccc(OCc2ccccc2)c1 (stereo unspecified) | -29.4 | 
CCn1c(/C=C/c2ccc([N+](=O)[O-])o2)nc2ccccc2c1=O |  | 3.98 µM (active)
CCS(=O)(=O)N1CCc2cc(C(=O)NCc3ccc(C)cc3)ccc21 | 1.84 | 
CC(C)(C)OC(=O)N(Cc1ccco1)S(=O)(=O)c1ccccc1Br | -2.34 | 
CCC(C)NC(=O)Cn1c(=O)n(-c2ccc(Cl)cc2)c(=O)c2c3c(sc21)CCCC3 (stereo unspecified) | -2.77 | 
CCCCCn1c(=O)[nH]c2cc(C(=O)Nc3ccc(F)cc3)ccc2c1=O | 3.51 | 
CN(CCC#N)c1ccc(C=O)cc1 | 2.45 | 
Cc1ccccc1NC(=O)Cn1c(=O)n(Cc2ccco2)c(=O)c2ccc(C(=O)NC3CCCC3)cc21 | -3.97 | 
COc1ccc2[nH]c3c(c2c1)CCN(C(=O)CCC1CCCC1)C3c1ccc(F)cc1 (stereo unspecified) | -9.23 | 
CCCCN(CC)CCCNC(=O)Cn1ncc2c([nH]c3ccc(C)cc32)c1=O | 1.92 | 
COc1ccc(CCNC(=O)c2ccc(CSCc3ccc(C)cc3)o2)cc1OC | 4.58 | 
COc1ccc(-c2nc(=N)sn2-c2ccccc2)cc1 | -12.4 | 

Structure (SMILES) | activity, negative = active [%] | Potency
CCc1ccc(C(=O)CC2(O)C(=O)N(CCc3ccccc3)c3ccc(Br)cc32)cc1 (stereo unspecified) | -13.6 | 
COc1ccc(/C=C/c2ccnc3ccccc23)cc1OC | -9.81 | 
Cc1ccc2nc(/C(C#N)=C/c3ccc(-c4ccc(C(=O)OC(C)C)cc4)o3)[nH]c2c1 |  | 2 µM (active)
Brc1cccc(-c2nnn3c2nc(NC2CCCCC2)c2ccccc23)c1 | 5.7 | 
Cc1ccccc1NC(=O)COc1cccc2c1CCNC2=O | -0.461 | 
Cc1ccc(C)c(Cn2c(C(=O)O)c(CNCc3cccs3)c3ccccc32)c1 | 5.36 | 
CCOc1n[nH]c(-c2ccccc2)n1 | 3.57 | 
S=c1[nH]c(=S)c2n[nH]nc2[nH]1 | 4.48 | 
CN(C)c1cccc2ccccc12 | 3.02 | 
SCc1nc2ccc(Cl)cc2[nH]1 | -15.9 | 
CCN1CCN(c2ccc(/C=C/c3ccnc4ccccc34)cc2)CC1 | 1.79 | 
C[N+]1(CC(=O)c2cccs2)CCOCC1 | 1.57 | 
Cc1cc(Cl)ccc1OCC(=O)N(Cc1ccc(N(C)C)cc1)C1CCS(=O)(=O)C1 (stereo unspecified) | 0.29 | 
Cc1cccc(NC(=O)c2nnn(CC(=O)Nc3ccc(C(C)C)cc3)c2N)c1C | 3.32 | 
Cc1ccc(Cn2cnc3c(cnn3C(C)(C)C)c2=O)c(F)c1 | -1.28 | 
Cc1ccc(Cl)cc1N1CCN(C(=O)c2cn(C)c3ccc(S(=O)(=O)N(C)C4CCCCC4)cc3c2=O)CC1 | 0.271 | 
OC(CBr)C[n+]1cccc2cc(Br)ccc21 (stereo unspecified) | -3.43 | 
O=C(O)c1c(Br)c(Br)c(Br)c(Br)c1C1c2ccc(O)cc2Oc2cc(O)ccc21 | 3.84 | 
